Reference: PubChem BioAssay AID1851 (National Center for Advancing Translational Sciences (NCATS), 2009)
“And” between values parts separate entries of the source, which are not always exact repeats. Equal entries are not always repeated. Screen size: about 16,000 compounds; about 5,800 (36%) were called active. Another 23% or so got no clear call; they are omitted. Calls follow the shape of the dose curve; as a rule, active = well fitted curve in the direction sought with a large enough effect; inconclusive = small, poorly fitted or top-dose-only effect, or effect the other way; inactive = no such curve, though single readings can be large or run the other way. The list shows a part of the results. More than one record can exist for a structure, and the calls need not agree.

target: Cytochrome P450 2C19 (Homo sapiens) (UniProt P33261); assay: Cytochrome panel assay with activity outcomes; settings: recombinant CYP, pro-luciferin dealkylation, luminescence, p450-cyp2c19; series mostly up to 57.1 µM; activity, negative = inhibition: at the top concentration
Sequence (P33261 whole entry, looked up): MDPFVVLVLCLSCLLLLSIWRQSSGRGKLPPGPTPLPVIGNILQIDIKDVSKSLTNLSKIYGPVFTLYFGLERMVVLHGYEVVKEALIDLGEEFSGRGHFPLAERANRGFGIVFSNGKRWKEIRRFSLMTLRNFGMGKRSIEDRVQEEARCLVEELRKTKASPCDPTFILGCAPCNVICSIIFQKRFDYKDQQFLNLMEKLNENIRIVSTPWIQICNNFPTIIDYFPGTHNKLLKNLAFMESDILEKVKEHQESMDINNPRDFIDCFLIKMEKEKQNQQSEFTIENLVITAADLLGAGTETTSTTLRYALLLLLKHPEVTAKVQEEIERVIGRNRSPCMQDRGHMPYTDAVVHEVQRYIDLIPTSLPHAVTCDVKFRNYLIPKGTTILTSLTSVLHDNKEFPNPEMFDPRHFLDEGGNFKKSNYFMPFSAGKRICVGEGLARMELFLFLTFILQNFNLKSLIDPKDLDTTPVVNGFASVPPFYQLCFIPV
% is scaled to controls: 0 for no effect and ±100 for the full control effect.

SMILES | AC50 | activity, negative = inhibition
O=C(O)c1cc2cc(Cc3cccnc3)ccc2o1 | – | 34.7% (inactive)
CN(CC[C@@H](Oc1ccc(-c2ccccc2)cc1)c1ccc(F)cc1)CC(=O)O | 6.31 µM (active) | –
COC(=O)c1ccc(N2CCN(c3ccccc3)CC2)c(NC(=O)C2CC2)c1 | – | -20.9% (inactive)
CCNc1ncc2nc(-c3cn(C)c4ccccc34)c(=O)n(C)c2n1 | – | -18.4% (inactive)
CCOC(=O)c1sc(NS(=O)(=O)c2ccccc2)nc1C | – | -24.1% (inactive)
CN1CCN(c2ncnc3ccc(-c4cccc(NS(C)(=O)=O)c4)cc23)CC1 | – | -17.8% (inactive)
Cc1nc2cnc(N3CCN(C)CC3)nc2n(CCc2ccccc2)c1=O | 5.01 µM (active) | –
CCOc1[nH]n(-c2ccc(Cl)cc2)c(=O)c1C=Nc1ccc(O)cc1 | – | -6.82% (inactive)
O=C1c2ccccc2C(=O)c2c1ccc(C(=O)O)c2-c1ccc2ccccc2c1 | 2.51 µM (active) | –
O=C(NC1CCCC1)c1cnn2c(C(F)(F)F)cc(-c3ccco3)nc12 | 11.2 µM (active) | –
O=C(O)[C@H](/C=C\c1ccccc1)c1ccccc1 | – | -22.1% [at 11.4 µM] (inactive)
O=C(c1ccccc1)C1CN(c2ccccc2)CC1c1ccc(Cl)cc1 (stereo not given) | 3.98 µM (active) | –
Cc1ccc(CNC(=O)C2CC(c3ccccc3[N+](=O)[O-])=NO2)cc1 (stereo not given) | 3.16 µM (active) | –
O=C1C[C@@H](O)[C@@H](O)[C@H]2[C@@H]3C(=O)N(C4CCCCC4)C(=O)[C@@H]3CC[C@H]12 | – | 13.8% [at 11.4 µM] (inactive) and 12.1% [at 11.4 µM] (inactive) and 0.0924% [at 11.4 µM] (inactive)
COc1ccc(-c2nc3cnc(N4CCNCC4)nc3n(Cc3ccc(F)cc3)c2=O)cc1 | – | -35% (inactive)
CO[C@H]1COC(=O)[C@@H](C)COC(=O)[C@@H](COCc2ccccc2)NC(=O)C/C=C\[C@H]1C | – | 37.5% [at 11.4 µM] (inactive)
COC(=O)[C@@]1(Cc2ccc(F)cc2)[C@H]2c3cc(C(=O)N4CCCC4)n(Cc4ccc(C)o4)c3C[C@H]2CN1C(=O)c1ccccc1 | 5.01 µM (active) | –
CCN(CC)C(=O)Cn1cnc([N+](=O)[O-])n1 | – | -10.4% (inactive)
CCn1c(SCC(=O)NC2CCCc3ccccc32)nnc1-c1cccs1 (stereo not given) | 7.94 µM (active) | –
CCCCNC(=O)C(=O)NC(C)CCc1ccccc1 (stereo not given) | 14.1 µM (active) | –
O=C(Nc1c[nH]c(=O)[nH]c1=O)Oc1ccccc1 | – | -12.9% [at 11.4 µM] (inactive)
CN1CCc2c(sc3c2c(=O)n(-c2ccccc2)c2nncn32)C1 | – | -9.84% (inactive)
COc1ccc(/C=N/n2cnc3c([nH]c4ccc(Br)cc43)c2=O)cc1CN1CCOCC1 | 3.55 µM (active) | –
CCOC(=O)C1=C(C)NC(C)=C(C(=O)OC)[C@H]1c1cccc([N+](=O)[O-])c1 | 0.251 µM (active) | –

SMILES | AC50 | activity, negative = inhibition
COc1ccccc1CCn1c(=O)c(-c2cc(F)cc(F)c2)nc2cncnc21 | 1.58 µM (active) | –
O=C(O)c1ccccc1N/N=C\c1ccnc2ccccc12 | 15.8 µM (active) | –
c1ccc(CSc2ncnc3c2sc2nc(N4CCOCC4)c4c(c23)CCCC4)cc1 | 7.08 µM (active) | –
O=C1Nc2ccccc2Nc2ncccc21 | – | -12.3% (inactive)
Cn1c(-c2ccc(F)cc2)cnc1NCc1ccc(F)cc1 | 2.51 µM (active) | –
Cc1ccc(C(=O)c2c[nH]c(C(=O)NCCCN3CCOCC3)c2)cc1 | – | -7.11% (inactive)
Clc1ccc2[nH]cc(-c3nnnn3-c3ccccc3)c2c1 | 1.12 µM (active) | –
O=S(=O)(O)c1ccc2c(N=Nc3cccc4ccccc34)c(O)c(S(=O)(=O)O)cc2c1 | – | 13.7% [at 11.4 µM] (inactive)
COC(=O)Nc1nc2ccc(C(=O)c3ccccc3)cc2[nH]1 | – | -36.1% [at 25.6 µM] (inactive)
CS(=O)(=O)N1CCC2(CC1)CN(C(=O)Nc1cccc(C#N)c1)C2 | – | -28.2% (inactive)
O=C(OCc1nnc(-c2ccccc2)o1)c1ccc2c(c1)OCCO2 | 8.91 µM (active) | –
C[N+](C)(C)CCCSc1nc2ccccc2[nH]1 | – | 32.5% [at 11.4 µM] (inactive)
CN(C(=O)c1c(O)c2ccccc2n(C)c1=O)c1ccccc1 | – | -26.4% (inactive)
COc1ccc(NC(=O)C2(c3ccc(NC(=O)c4ccc(OC(C)=O)cc4)cc3)CCCC2)cc1 | – | 0.405% (inactive)
c1ccc2oc(C3=NCCN3)cc2c1 | – | -37.9% (inactive)
N#Cc1cccc(NC(=O)N2CCCC3(CCN(C(=O)c4csnn4)CC3)C2)c1 | – | 3.09% (inactive)
COc1ccc(/C=N/NC(=O)CCCOc2ccc(Cl)cc2Cl)cc1[N+](=O)[O-] | 1 µM (active) | –
COC(=O)C/C=C\[C@H](C)[C@H](CO)NS(=O)(=O)c1ccc(C)cc1 | – | 44.8% [at 11.4 µM] (inactive)
Nc1cc(C(=O)O)[nH]c(=O)n1 | – | 35.4% [at 11.4 µM] (inactive)
CCCCSc1ccc2nc(-c3ccc(C#N)cc3)cn2c1 | 4.47 µM (active) | –
COc1ccc(OC)c(NC(=O)CC(Cc2ccccc2OC)C(=O)O)c1 (stereo not given) | – | -24.6% (inactive)
CCC(=O)c1ccc(OCC(O)CN(CCc2ccccc2)Cc2ccccc2)cc1 (stereo not given) | 1.12 µM (active) | –
COc1ccc(-n2c(=O)c(-c3ccc(Cl)cc3)nc3cnc(N4CCOCC4)nc32)cc1 | 25.1 µM (active) | –
CCCS(=O)(=O)N1CCCC(C(=O)NCCN2CCC(Cc3ccccc3)CC2)C1 (stereo not given) | – | -20.6% (inactive)

SMILES | AC50 | activity, negative = inhibition
COc1ccc(NC(=O)N2CC3(CCN(S(C)(=O)=O)CC3)C2)cc1 | – | -23% (inactive)
CNc1ncnc2c1ncn2[C@@H]1O[C@@H](CO)[C@H](O)[C@@H]1O | inactive | –
CO[C@H]1COC(=O)CCC[C@@H](C)[C@H](OC)COC(=O)[C@H]2CCCN2C(=O)C/C=C\[C@@H]1C | – | -20.1% [at 11.4 µM] (inactive)
c1cncc(-c2cc(-c3cc(-c4cccnc4)n[nH]3)[nH]n2)c1 | – | -4.18% [at 11.4 µM] (inactive)
CN(C)c1ccc(-c2cncnc2-n2ccnc2)cc1 | 3.98 µM (active) | –
c1ccc(SCc2nc3ccccc3[nH]2)cc1 | 1.41 µM (active) | –
NC(N)=NC(N)=Nc1ccc(S(N)(=O)=O)cc1 | – | 28.1% [at 11.4 µM] (inactive)
COc1ncc2ncc(=O)n(C3CC3)c2n1 | – | -16.9% (inactive)
O=c1cc(N2CCC(Cc3ccccc3)CC2)[nH]c(=O)n1C1CCCCC1 | 3.16 µM (active) | –
COCCn1c(=O)c(-c2cccc(C#N)c2)nc2cnc(N3CCN(C)CC3)nc21 | – | 3.31% (inactive)
O=C(c1ccccc1)c1nn(-c2ccccc2)c(=O)cc1C(F)(F)F | 1.58 µM (active) | –
COc1cccc(C=NC=Nc2cccc(OC)c2)c1 | – | 13.9% (inactive)
COC(=O)N1CCC2(CC1)CN(C(=O)Nc1ccccc1)C2 | – | -13.3% (inactive)
CC(C)OC(=O)C(C#N)c1nc2ccccc2nc1N1CCN(Cc2ccccc2)CC1 (stereo not given) | 0.00562 µM (active) | –
O=C(CCCn1c(=S)[nH]c2cc3c(cc2c1=O)OCO3)N1CCN(c2ncccn2)CC1 | 22.4 µM (active) | –
COc1ccc(OCc2nnc(SCC(=O)N3c4ccccc4Sc4ccc(Cl)cc43)o2)cc1 | 6.31 µM (active) | –
COc1ccc(OC)c2[nH]c(=O)c(CCNC(=O)COc3ccccc3)cc12 | 14.1 µM (active) | –
O=C(O)CCNc1ccccc1C(=O)O | – | 16.3% [at 11.4 µM] (inactive)
Cc1cccc(-c2nnc(SCc3ccccc3)o2)c1 | 11.2 µM (active) | –
C[C@@H](COc1ccccc1)N(CCCl)Cc1ccccc1 | 2 µM (active) | –
CN(C)C(=O)c1ccc(-c2cncnc2NCCc2cnc[nH]2)cc1 | 10 µM (active) | –
Cc1ccc(-n2ccc(=O)c(-c3ccnc(SCc4cccc(Cl)c4)n3)n2)cc1 | 3.55 µM (active) | –
C#CCN(C)Cc1ccccc1 | inactive | –
Cc1nc2cnc(Oc3ccccc3)nc2n(-c2ccccc2)c1=O | – | -27.5% (inactive)

SMILES | AC50 | activity, negative = inhibition
N[C@@]1(C(=O)O)CN[C@H](C(=O)O)C1 | – | -7.35% (inactive)
Cn1cccc1C(=O)N1CCC2(CC1)CCN(c1ccncc1)CC2 | – | -34.4% (inactive)
CCCCCCCCCCCCCCC/C=C\[C@H](O)[C@@H](NC(=O)CCCCCCCCCCCCC)OC (tested in a mixture with another compound) | – | -16.6% (inactive)
COCC(=O)N1CCC2(CC1)CCN(C(=O)Nc1ccc(OC)cc1)CC2 | – | -5.31% (inactive)
CCS(=O)(=O)N1CCC(C(=O)NCCN2CCN(Cc3ccccc3)CC2)CC1 | – | -5.92% (inactive)
Nc1nc(SCc2ccc([N+](=O)[O-])cc2)c2ncn([C@@H]3O[C@@H](CO)[C@@H](O)[C@H]3O)c2n1 | – | -25.4% (inactive)
O=C(c1cnccn1)N1CCC2(CC1)CN(c1ccccn1)C2 | – | -19.8% (inactive)
CC1=C(C(=O)Nc2ccccc2F)C(c2ccsc2)C2=C(CC(c3ccccc3)CC2=O)N1 (stereo not given) | 5.01 µM (active) | –
CCNc1ncc2nc(-c3ccc(Cl)cc3)c(=O)n(-c3ccccc3)c2n1 | – | 1.02% (inactive)
Nc1ccc(Oc2ccc3nc(-c4ccccc4)c(-c4ccc([N+](=O)[O-])cc4)nc3c2)cc1 | 3.55 µM (active) | –
CC(C)C1NC(=S)N(Cc2ccccc2)C1=O (stereo not given) | 2 µM (active) | –
CN1CCCC2(CCN(C(=O)c3cnccn3)CC2)C1 | – | 5.74% (inactive)
C[C@]12CC3CC(N)(C1)C[C@@](C)(C3)C2 | inactive and 10 µM (active) | –
O=C1[C@H]2[C@H]3[C@H](O)[C@H](O)C/C(=N/OC[C@@H](O)COCc4ccco4)[C@H]3CC[C@@H]2C(=O)N1C[C@@H]1CCCO1 | – | -12.6% [at 11.4 µM] (inactive)
O=C1c2ccccc2C(Cc2ccncc2)(Cc2ccncc2)c2ccccc21 | – | -30.9% (inactive)
N[C@@H](C(=O)O)c1ccc(O)c(C(=O)O)c1 | – | -11.4% (inactive)
COc1ccccc1CCn1c(=O)c(CCc2ccccc2)nc2cncnc21 | 3.16 µM (active) | –
Cc1cccc(C(CC(=O)N2CCCC2)c2ccccc2)c1O (stereo not given) | 1.41 µM (active) | –
CCCCC(=O)Nc1cc(OCC)c(NC(=O)c2ccccc2[N+](=O)[O-])cc1OCC | – | -2.64% (inactive)
CC[C@H]1CC[C@H]2[C@@H]3CC=C4C[C@H](OC(C)=O)[C@@H](N)C[C@@]4(C)[C@H]3CC[C@@]12C | – | 22.6% [at 11.4 µM] (inactive)
Cc1ccc2nc(N3CCN(S(=O)(=O)c4ccc5c(c4)OCCO5)CC3)c(C#N)cc2c1 | 2.51 µM (active) | –
Cc1ccc(C(=O)Nc2ccc(Cc3ccncc3)cc2)cc1[N+](=O)[O-] | 1.12 µM (active) | –
O=C(Nc1cc(Sc2ccccn2)cc([N+](=O)[O-])c1)c1ccc(Cl)cc1 | 3.16 µM (active) | –
